Assay outcomes as filed in PubChem BioAssay.
D1 antag = antagonists of human D1 dopamine receptor; P21728; HEK293 TREx D1 cells, calcium flux, dopamine EC80; stronger effect = lower value; hit rate 3.2% among 360,000; AID 504652; activity change, negative = inhibition, % at 10 µM; in the data active = activity change below about -30%
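Calcium flux readout: force-coupled, inducible Hek293 Trex D1 line, cells induced overnight at 30 C with tetracycline, dye-loaded 30–90 min at RT. Antagonism scored against EC80 dopamine challenge given 180 s after compound.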
ERG-DNA inh = inhibitors of human ERG Ets domain-DNA interaction; fluorescence polarization, His-ERG Ets domain / labelled DNA; Potency, µM (series often up to 76.9 µM), most hits filed as inhibitors; AID 624246; hit rate 0.028% among 370,000; P11308; active = well fitted inhibition curve with a large enough effect in the polarisation, with a control signal flat; inconclusive = small, poorly fitted or top-dose-only effect, or effect the other way, or a change in a side signal; inactive = no such curve, though single readings can be large or run the other way; the % refers to the polarisation;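 note: polarization taken with two DNA probes labelled with fluorescein and Texas red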
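His-tagged ERG Ets domain (1 uM in the protein solution; 300mM KCl, 50mM Tris-HCl, 1mM EDTA, 1mM DTT, pH 7.5) received compound, then a probe mix of 5 nM fluorescein-DNA and 100nM Texas-615-DNA. Fluorescence polarization was read for both dyes.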
D1 potentiator = human D1 dopamine receptor positive modulation. AID 504651. HEK293 TREx D1 cells, calcium flux, dopamine EC20 potentiation. potentiation, % at 10 µM. P21728. hit rate 0.036% among 360,000; in the data active = potentiation above about 30%
DRD3 agonist = agonists of human D3 dopamine receptor | P35462 | hit rate 0.58% among 410,000 | max activation, % | AID 652048 | D3R DiscoveRx beta-arrestin cells, luminescence, 90 min; in the data active = max activation above about 30%
Target sequence (P35462 whole entry, looked up): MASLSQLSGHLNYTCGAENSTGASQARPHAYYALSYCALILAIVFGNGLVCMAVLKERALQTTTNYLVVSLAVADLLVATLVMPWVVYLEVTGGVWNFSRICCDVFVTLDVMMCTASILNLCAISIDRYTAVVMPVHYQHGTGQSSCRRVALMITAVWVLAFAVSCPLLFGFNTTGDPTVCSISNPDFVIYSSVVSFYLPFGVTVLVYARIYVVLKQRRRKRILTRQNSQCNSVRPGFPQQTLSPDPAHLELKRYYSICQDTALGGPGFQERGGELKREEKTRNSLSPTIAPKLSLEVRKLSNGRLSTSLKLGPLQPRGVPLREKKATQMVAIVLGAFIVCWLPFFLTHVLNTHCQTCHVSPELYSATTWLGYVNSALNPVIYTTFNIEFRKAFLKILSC
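Cells at 1500/well, incubated overnight, then treated with pinned compounds (dopamine as control) for 90 min at 37 degrees C. DiscoveRx reagent added for 30 - 60 minutes at room temperature; luminescence read.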
DRD3 antagonist = antagonists of human D3 dopamine receptor | P35462 | D3R cells, DiscoveRx beta-arrestin luminescence, antagonist mode; stronger effect = lower value | max response, negative = inhibition, % | hit rate 2.5% among 360,000 | AID 652054; in the data active = max response below about -50%; inconclusive = no clear call, values can overlap the other calls
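Cells plated overnight at 1500 cells/well, then exposed to library compounds with dopamine controls for 90 minutes at 37 degrees C. DiscoveRx reagent added for 30–60 minutes at room temperature; luminescence read, quantitative HTS format.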
D1 agonist = human D1 receptor agonism; hit rate 1% among 360,000; activation, % at 2 µM; HEK293 T-REx D1 cells, calcium flux, agonist mode; AID 504660; in the data active = activation above about 30%
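Agonism was scored from calcium flux recorded over 180 s (1 read/s) after pintool compound addition, following a 10-cycle baseline. Cells were inducible force-coupled HEK293 TREx D1, plated overnight at 30 C and loaded with no-wash calcium dye.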
A number is an active result; 0 = inactive; ? = inconclusive; - = no result shown; ! = not confirmed by another sample. Only some compounds are listed: those with a hit (about 6.1% of all), similar ones and a draw of the others.

SMILES | D1 antag | ERG-DNA inh | D1 potentiator | DRD3 agonist | DRD3 antagonist | D1 agonist
O=C(NCc1cccnc1)/C(=C/c1ccc(-c2cccc(Cl)c2)o1)S(=O)(=O)c1ccccc1 | 0 | 0 | 0 | 0 | 0 | 0
Oc1ccc(-c2cc(-c3ccc(O)cc3)nc(-c3ccccc3)n2)cc1 | -40 | 0 | 0 | 0 | 0 | 0
CC1(c2ccc(OC(F)F)cc2)NC(=O)N(CC(=O)Nc2cccc(F)c2)C1=O (stereo not given) | -61 | 0 | 0 | 0 | 0 | 60
Cc1ccccc1OCCNc1cc(N2CCN(CCO)CC2)ccc1[N+](=O)[O-] | 0 | 0 | 0 | 0 | -64 | 33
CCC(=O)N1CCCC(C(=O)c2ccc(-c3ccccc3)cc2)C1 (stereo not given) | -30 | 0 | 0 | 0 | 0 | 0
Cc1cc(C2CCCCC2)n(O)c(=O)c1 | 0 | 0 | 0 | 46! | 0 | 0
O=[N+]([O-])c1ccccc1Oc1ccc(Cl)c2cccnc12 | 0 | 0 | 0 | 0 | 0 | 0
CCOc1cc(-n2ncc(C#N)c2N)nc(SC)n1 | 0 | 0 | 0 | 0 | 0 | 0
CC(C(=O)Oc1ccc2c(c1)OCO2)N1C(=O)c2ccccc2C1=O (stereo not given) | -40 | - | 0 | - | - | 0
Cc1cc(NC(=O)CCNS(=O)(=O)c2cc(Br)cnc2N)ccc1Br | 0 | - | 0 | 0 | -51 | 0
C/C(=N\NS(=O)(=O)c1ccc(C)c([N+](=O)[O-])c1)c1ccc2c(c1)OCO2 | 0 | 0 | 0 | 0 | 0 | 0
O=C(NCCc1ccccc1)c1ccc2c(c1)CCN2S(=O)(=O)c1ccc(Br)cc1 | 0 | 0 | 0 | 0 | - | 0
CSc1ccc(CCNc2ncnc3onc(C)c23)cc1 | -50 | 0 | 0 | 0 | - | 35
COc1cc(O)ccc1/C=N/NC(=O)c1ccc([N+](=O)[O-])cc1 | 0 | 0 | 0 | 0 | 0 | 0
COc1ccc(CCNC(=O)c2ccc(N3CCCCS3(=O)=O)cc2)cc1OC | 0 | 0 | 0 | 0 | 0 | 0
Cc1[nH]n(-c2ccccc2)c(=O)c1N=Nc1ccccc1O | 0 | 0 | 0 | 0 | 0 | 32
CCOC(=O)C1(Cc2cccc(OC)c2)CCN(Cc2ccc3c(c2)OCCO3)CC1 | 0 | 0 | 0 | 0 | 0 | 0
Cn1c(=O)oc2cc(S(=O)(=O)NCc3ccccc3)ccc21 | 0 | - | 0 | 0 | 0 | 0
CSc1ccc(CN2CCN(Cc3ccccc3)C(CCO)C2)cc1 (stereo not given) | 0 | 0 | 0 | 0 | ? | 0
Cc1cccc(Nc2ncnc3onc(-c4cccc(Cl)c4)c23)c1C | 0 | 0 | 0 | 0 | 0 | 0
CCCC(c1nnnn1CCOC)N1CCN(Cc2ccccc2)CC1 (stereo not given) | 0 | 0 | 0 | 0 | ? | 0
Fc1ccc(Cn2c(SCc3ccc(F)c(F)c3)nnc2C(F)(F)F)cc1 | - | 0 | - | 0 | 0 | -
COc1ccc(F)cc1C(=O)C1CCCN(C(=O)CCN2CCCCO2)C1 (stereo not given) | 0 | 0 | 0 | 0 | 0 | 0
CS(=O)(=O)N1CCN(C(=O)CCc2ccccc2)CC1 | 0 | 0 | 0 | 0 | 0 | 0
CCC(CC)C(=O)Nc1cccc(C(=O)N2CCCCCC2)c1 | 0 | - | 0 | 0 | 0 | 0
SMILES | D1 antag | ERG-DNA inh | D1 potentiator | DRD3 agonist | DRD3 antagonist | D1 agonist
CC1=CC2=C(OC1N(C)C)c1cccc3cccc(c13)C2=O (stereo not given) | 0 | 0 | 0 | 0 | -52 | 0
CCCCCCn1cc(C(=O)O)c(=O)c2ccccc21 | 0 | 0 | 0 | 0 | -63 | 0
CCC(=O)N1CCc2cc(Br)cc(S(=O)(=O)N3CCCCCC3)c21 | 0 | 0 | 0 | 0 | -64 | 0
Cc1ccc(CN2CCN(Cc3cccc(-n4cccn4)c3)CC2CCO)cc1 (stereo not given) | 0 | 0 | 0 | 0 | -53 | 0
COc1ccc(C2C(C(=O)c3cccs3)=C(O)C(=O)N2c2nncs2)cc1 (stereo not given) | 0 | 0 | 0 | 0 | 0 | 67
COc1cccc(CN(C)CC(=O)Nc2cc(S(=O)(=O)N3CCCC3)ccc2Cl)c1OC | 0 | 0 | 0 | 0 | 0 | 0
COc1ccc(CC(=O)NCc2nc3cccnc3n2Cc2ccc(C)cc2)cc1 | 0 | 0 | 0 | 0 | - | 0
Cc1oc(-c2ccc(Cl)cc2)nc1CSCC(=O)NC1CCN(Cc2ccccc2)CC1 | 0 | 0 | 0 | 0 | -76.1 | 0
CCOC(=O)c1c(NC(=O)C(C)N2CCN(C(=O)c3ccco3)CC2)sc2c1CCCC2 (stereo not given) | 0 | 0 | 0 | 0 | 0 | 40
Fc1ccc(OCCOCCN2CCCC2)cc1 | - | 0 | - | 0 | 0 | -
NC(=O)c1ccccc1NS(=O)(=O)c1ccc2c(c1)OCCO2 | -35.7 | 0 | 0 | 0 | 0 | 0
CN1CCC(=C2c3ccccc3CCc3sccc32)CC1 | -82 | 0 | 0 | 0 | -91 | 52
COc1ccc(F)cc1C(=O)C1CCCN(Cc2c(C)n(C)n(-c3ccccc3)c2=O)C1 (stereo not given) | 0 | 0 | 0 | 0 | -55 | 0
CSc1cccc(NC(=S)N(CCC(C)C)C2CCN(C(C)=O)CC2)c1 | 0 | 0 | 0 | 0 | 0 | 0
C=Cc1ccc(CC2(C)C(=O)Nc3c(Cl)cccc32)cc1 (stereo not given) | - | - | - | 0 | -67 | -
CNc1sc(C(=O)c2ccc(F)cc2)c(N)c1-c1nc2ccccc2s1 | 0 | 0 | 0 | 0 | -76.1 | 0
COc1cccc(N2CCN(Cc3cccnc3)CC2)c1 | 0 | 0 | 0 | 0 | ? | 0
CC(=O)Nc1nc(NC(=O)/C=C/c2ccccc2)n(-c2ccccc2)n1 | 0 | 0 | 0 | 0 | -72 | 0
Cn1c(SCC(=O)NCc2cccs2)nnc1-c1ccc(S(=O)(=O)N2CCCC2)cc1 | 0 | 0 | 0 | 0 | 0 | 0
CCN1/C(=C/C(C)=O)Sc2ccc(OC)cc21 | 0 | 0 | 0 | 0 | 0 | 0
Cc1cccn2c(=O)cc(COc3cccc(NC(=O)c4ccccc4F)c3)nc12 | 0 | 0 | 0 | 0 | - | 0
COc1ccc(-n2nnnc2C(c2cccc3ccccc23)N2CCN(C/C=C/c3ccccc3)CC2)cc1 (stereo not given) | - | - | - | 0 | -92.0 | -
O=C(/C=C/c1ccccc1)N1CCN(Cc2nc3ccccc3c(=O)[nH]2)CC1 | 0 | - | 0 | 0 | 0 | 0
